hcDAF-12 act – activates DAF-12 receptor from parasite H. contortus; actives 1.4% (n = 370,000); HEK293 hcDAF-12 lit1-tk-luc reporter, luminescence; 0% DMSO, 100% Δ7-dafachronic acid; activation, % at 6.8 µM;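 active means activation above the mean of all tested compounds plus 3 SD, cut at about 5.5% in these data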;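 further: 100% = response to 3 µM Δ7-dafachronic acid high control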
DAX1 inh-1 – DAX1 (NR0B1) inhibition, primary screen | actives 1.1% (n = 370,000) | AID 652010 | inhibition, % at 6.8 µM | HEK293T StAR-luciferase reporter, SF-1/DAX-1 repression relief;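 active means inhibition above the mean over all tested compounds plus 3 SD, cut at about 3.6% in these data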;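 further: 0% = DAX-1 cells with DMSO and 100% = cells lacking DAX-1 with DMSO; higher inhibition means more luminescence from relief of DAX-1 repression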
DAX1 inh-2 – inhibitors of human orphan nuclear receptor DAX1 (NR0B1); inhibition, % at 6.75 µM; P51843; HEK293 Gal4-DAX1 luciferase reporter, luminescence; actives 0.99% (n = 340,000);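 active means inhibition above the mean over all tested compounds plus 3 SD, cut at about 4.2% in these data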;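 further: 0% = DAX1-transfected cells with DMSO and 100% = empty-vector control cells with DMSO; inhibition shows as a rise in luminescence from relieved DAX1 repression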
Target sequence (P51843 207-470 limits assumed): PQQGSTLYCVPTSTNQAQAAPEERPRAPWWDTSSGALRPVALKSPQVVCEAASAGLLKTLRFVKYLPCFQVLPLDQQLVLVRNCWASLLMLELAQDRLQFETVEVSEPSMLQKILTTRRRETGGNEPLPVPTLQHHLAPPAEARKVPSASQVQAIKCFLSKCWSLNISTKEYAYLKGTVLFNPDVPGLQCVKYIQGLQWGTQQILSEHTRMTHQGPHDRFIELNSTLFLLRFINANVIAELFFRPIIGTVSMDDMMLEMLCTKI
SMARCA2 activ – SMARCA2 function activation, primary screen; AID 652017; MG213 cells, MMTV-luciferase reporter, dexamethasone, overnight; activation, % at 9.1 µM; actives 1% (n = 370,000); in the data active means activation above about 7.8%;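 further: 0% = vehicle wells and 100% = reference activator wells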
hgDAF-12 ag – activates the H. glycines DAF-12 receptor ligand-binding domain; HEK293 GAL4-hgDAF12 UAS-luciferase reporter, agonist luminescence; normalized to butyrate control; activation, % at 6.8 µM; actives 1.8% (n = 370,000); AID 687014;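 active means activation above a cutoff set at the mean of all screened compounds plus 3 SD, cut at about 10% in these data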;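 further: 0% = DMSO wells and 100% = sodium butyrate wells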
ssDAF12 agonist – S. stercoralis DAF-12 activation, primary screen; HEK293 ssDAF-12/GRIP1 lit1-tk-luc reporter, luminescence; % of 3 µM dafachronic acid response; activation, % at 6.8 µM; actives 1% (n = 370,000); AID 652126;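 active means activation above the mean over all tested compounds plus 3 SD, cut at about 0.9% in these data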;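 further: 0% = DMSO-only wells and 100% = 3 µM delta7-dafachronic acid wells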
DAX1 conf – NR0B1 (human) inhibition, confirmation; shares compounds with DAX1 inh-1; HEK293T StAR-promoter luciferase reporter, SF-1/DAX-1 repression; inhibition, % at 6.8 µM; actives 87% (n = 2,400);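 active means inhibition above the average of every tested compound plus 3 SD, cut at about 3.8% in these data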;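 further: 0% = DAX-1 cells with DMSO and 100% = no DAX-1 control cells with DMSO; active compounds raise luminescence by relieving repression of the StAR reporter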
Target sequence (P51843 whole entry, looked up): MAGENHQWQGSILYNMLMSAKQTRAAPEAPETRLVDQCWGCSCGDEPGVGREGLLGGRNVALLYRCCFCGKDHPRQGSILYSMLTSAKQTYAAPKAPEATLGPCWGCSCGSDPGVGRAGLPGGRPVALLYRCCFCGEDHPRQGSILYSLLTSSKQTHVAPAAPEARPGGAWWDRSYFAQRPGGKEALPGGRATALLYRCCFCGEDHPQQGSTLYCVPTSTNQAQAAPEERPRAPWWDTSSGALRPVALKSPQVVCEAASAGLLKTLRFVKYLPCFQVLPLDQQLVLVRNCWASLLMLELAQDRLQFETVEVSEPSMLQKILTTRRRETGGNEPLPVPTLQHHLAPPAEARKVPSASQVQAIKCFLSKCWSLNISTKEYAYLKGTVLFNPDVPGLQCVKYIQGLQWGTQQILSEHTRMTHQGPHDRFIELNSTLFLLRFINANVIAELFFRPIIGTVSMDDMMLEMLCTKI
SF1 AF2mut Luc – counter-screen for DAX1 inhibitors: nonselective inhibitors with SF-1 AF2 mutant | inhibition, % at 6.8 µM | HEK293 StAR-luciferase, luminescence | actives 78% (n = 2,400) | shares compounds with DAX1 inh-1;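 active means inhibition above the mean of all tested compounds plus 3 SD, cut at about 3% in these data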;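 further: 0% = DAX-1 transfected cells with DMSO and 100% = cells without DAX-1 with DMSO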
SMARCA2 act conf – SMARCA2 activation, confirmation screen; shares compounds with SMARCA2 activ; AID 652260; actives 30% (n = 3,500); MG213 cells, MMTV-luciferase with dexamethasone, luminescence, overnight; MG213 cells expressing E1A, Rb sequestered; DMSO wells 0%, reference activator 100%; activation, % at 9.1 µM;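 active means activation above its plate's cutoff, the mean activation of tested wells plus 3 SD, cut at about 7.9% in these data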
VP16 Luc act – activates GAL4-VP16 luciferase, flagging SMARCA2 activator hits; activation, % at 9.1 µM; HEK293 GAL4-VP16 pG5luc reporter, luciferase luminescence; scaled: DMSO wells 0%, SAHA wells 100%; actives 41% (n = 3,500); shares compounds with SMARCA2 activ;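 active means activation above the solvent-only control well mean plus 3 SD, averaged across control plates, cut at about 5.2% in these data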
* = called active by the depositor; . = not tested or not shown. Sampled rows, rich in hits. Any-hit rate of the full collection: about 4.8%.

SMILES	hcDAF-12 act	DAX1 inh-1	DAX1 inh-2	SMARCA2 activ	hgDAF-12 ag	ssDAF12 agonist	DAX1 conf	SF1 AF2mut Luc	SMARCA2 act conf	VP16 Luc act
O=C(CSc1nnc(NC(=O)c2ccccc2)s1)NCC1CCCO1 (stereo unspecified)	1.9	6.2*	0.0	9.4*	7.2	-0.2	4.2*	4.3*	1.5	6.5*
CCSc1nnc(NC(=O)NCC(F)(F)F)s1	0.1	0.0	0.9	-0.3	1.1	-1.0	.	.	.	.
CCCc1cc(=O)[nH]c(SCC(=O)Nc2sc(C(N)=O)c(C)c2C(=O)OCCOC)n1	-1.3	-2.1	0.4	-3.3	0.2	-0.6	.	.	.	.
CCOc1ccc(-n2c(SCC(=O)Nc3cc(C)on3)nnc2-c2c[nH]c3ccccc23)cc1	-1.0	-0.1	0.3	-1.4	0.1	-0.4	.	.	.	.
CN1C(=O)SC(Nc2ccccc2)C1=O (stereo unspecified)	-1.4	0.4	-0.3	-1.3	0.5	-1.3	.	.	.	.
C=C[C@@]1(C)CC(=O)[C@]2(O)[C@@]3(C)[C@@H](O)CCC(C)(C)[C@@H]3[C@H](O)[C@H](OC(C)=O)[C@@]2(C)O1	-4.6	9.6*	0.7	20.6*	-10.7	-1.6	22.2*	-5.7	20.7*	25.0*
Cc1nonc1CC(=O)N1CCc2c([nH]c3ccccc23)C1c1ccccc1F (stereo unspecified)	4.9	-0.1	-0.7	-1.1	1.5	-0.4	.	.	.	.
Cc1cc(C)c2c(N)c(C(=O)Nc3ccc([N+](=O)[O-])cc3)sc2n1	1.9	1.0	0.2	8.5*	1.8	-0.3	.	.	5.4	10.2*
Clc1ccc(-c2csc(Nc3ccccc3)[n+]2Cc2ccco2)c(Cl)c1	2.4	0.4	3.1	9.0*	7.4	0.0	.	.	3.7	6.1*
N/C(=N\N=C\c1ccc2c(c1)OCO2)c1nonc1N	5.9*	6.2*	-1.5	1.5	8.3	0.1	17.6*	9.6*	.	.
CC(=O)c1c(NC(=O)c2ccccc2)[nH]c(-c2ccccc2)nc1=S	0.9	1.1	1.8	-4.0	3.0	-0.6	.	.	.	.
N/C(=N\OC(=O)c1ccco1)c1ccccc1	3.0	3.1	3.7	5.8	8.4	-0.6	.	.	.	.
CCc1ccc(C(=O)Cn2ncc(Cl)c(Cl)c2=O)cc1	0.3	-0.9	0.6	16.9*	-2.2	-0.3	.	.	-15.9	4.1
CN(C)c1ccc(C=C2C=Cc3ccccc32)cc1	6.2*	4.8*	3.5	9.3*	13.1*	0.3	14.8*	8.0*	3.5	10.6*
Cc1ccc2nc(-c3ccc(F)cc3)c(Cc3cccc(F)c3)n2c1	4.0	4.8*	.	8.6*	11.1*	-0.2	4.1*	4.6*	2.8	1.4
O=C(N/N=C/C(Br)=C\c1ccccc1)c1n[nH]c2c1CCC2	4.6	4.7*	-0.8	8.4*	0.9	1.9*	20.9*	-3.5	10.7*	21.2*
O=C(NNC(=S)Nc1ccccc1)c1cccnc1	0.0	5.1*	0.2	8.8*	2.9	-1.2	3.6*	5.6*	-2.4	5.4*
Cc1ccc(C(=O)OCc2cc(=O)n3c(C)csc3n2)s1	1.8	4.8*	-0.3	8.8*	1.6	-1.1	2.8	1.9	7.8	1.4
CCCn1nc(C(=O)Nc2ccc(S(=O)(=O)Nc3nccs3)cc2)c2ccccc2c1=O	-0.2	0.1	-0.2	-2.1	-2.7	-1.5	.	.	.	.
O=C(NCCc1ccc(Cl)cc1)c1ccc2nccnc2c1	3.8	5.4*	2.0	9.4*	8.4	-0.4	8.2*	7.9*	9.6*	9.9*
CCN(CC(=O)Nc1cc(Cl)ccc1-n1cncn1)Cc1nc2ccccc2c(=O)[nH]1	0.4	0.6	1.4	-2.4	-0.1	-0.5	.	.	.	.
Cc1nnc(N/N=C/c2ccc(-c3ccccc3F)o2)n1N	1.0	-1.9	-1.7	11.8*	-1.7	-1.0	.	.	7.0	9.2*
O=P(OC1CCCCC1)(OC1CCCCC1)C(O)c1ccccc1 (stereo unspecified)	-1.1	-0.3	-1.2	-4.6	-1.5	-1.2	.	.	.	.
COc1ccc(OC)c(-c2cc(C(=O)NCCCn3ccnc3)no2)c1	-1.1	-0.7	-0.7	-2.0	-1.0	-1.6	.	.	.	.
Cc1nnc2c(N3CCN(C(=O)c4ccco4)CC3)nc3ccccc3n12	-0.1	-0.8	-0.2	0.1	-0.3	-0.9	.	.	.	.
SMILES	hcDAF-12 act	DAX1 inh-1	DAX1 inh-2	SMARCA2 activ	hgDAF-12 ag	ssDAF12 agonist	DAX1 conf	SF1 AF2mut Luc	SMARCA2 act conf	VP16 Luc act
CC1(C)OC(=O)N(NCc2ccccc2)C1(C)O (stereo unspecified)	-2.7	0.1	0.9	2.2	2.9	-1.2	.	.	.	.
CCCCNC(=O)C[C@H]1C[C@@]2(C(=O)OC)C(=C[C@H](C(C)(C)C)O[C@@H]2C)N(Cc2ccc3c(c2)OCO3)C1=O	0.1	-0.9	.	-3.2	-0.3	-1.0	.	.	.	.
Cn1/c(=N/NC(=O)c2ccccc2F)sc2ccccc21	2.9	1.0	0.1	8.0*	8.1	-0.3	.	.	2.4	8.2*
Nc1cc(OCc2ccccc2)ccc1OCc1ccccc1	1.1	4.7*	2.5	9.4*	4.3	-0.1	3.6*	4.5*	2.7	7.8*
C/C(=N/NC(=O)c1ccoc1C)c1cccs1	4.6	7.8*	.	13.3*	8.8	-0.2	12.2*	7.3*	9.2*	5.2*
CCOc1ccc(Cn2nnc(C(=O)NCCc3ccc(Cl)cc3)c2N)cc1	-1.9	-0.8	2.0	0.1	-0.3	-0.5	.	.	.	.
Cc1nc(NC(=O)Nc2ccc(Cl)cc2)sc1C	0.8	1.1	0.2	8.6*	9.9	-0.6	.	.	3.4	10.3*
CC(Cc1ccccc1)NC(=O)/C=C/c1ccc([N+](=O)[O-])cc1 (stereo unspecified)	-0.7	-0.8	-1.6	-3.0	1.1	-1.9	.	.	.	.
Cc1ccc2c(CNCc3ccco3)cc(=O)oc2c1	1.7	1.6	1.8	5.6	5.0	-0.8	.	.	.	.
C/C(=N\NC(=O)Nc1ccccc1)c1ccc2ccccc2c1	-0.8	0.2	1.0	-0.5	-1.3	-0.6	.	.	.	.
O=C(NCc1ccccn1)c1cccc(S(=O)(=O)N2CCCCC2)c1	1.1	4.7*	-0.3	-1.0	4.0	-1.1	1.6	1.6	.	.
